The sample as a whole holds a higher share of hits than the screen did.
AmpC inh detg = blocks E. coli AmpC beta-lactamase in detergent assay | P00811 | AmpC hydrolysis of nitrocefin, absorbance 480 nm, 0.01% Triton | Potency, µM (highest dose often 114 µM), for inactives: at the highest dose activity change, negative = inhibition, actives largely listed as inhibitors | 0.041% of 370,000 active; active = well fitted curve in the direction sought with a large enough effect; inconclusive = small, poorly fitted or top-dose-only effect, or another doubt; inactive = no such curve, though single readings can be large; an effect the other way counts as inactive or inconclusive;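 also: potency is read from the fitted curve at half-maximal effect; 0% = no-compound wells and -100% = no-enzyme wells; nearly all actives have a fitted effect of over 25% in size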
Target sequence (P00811 whole entry, looked up): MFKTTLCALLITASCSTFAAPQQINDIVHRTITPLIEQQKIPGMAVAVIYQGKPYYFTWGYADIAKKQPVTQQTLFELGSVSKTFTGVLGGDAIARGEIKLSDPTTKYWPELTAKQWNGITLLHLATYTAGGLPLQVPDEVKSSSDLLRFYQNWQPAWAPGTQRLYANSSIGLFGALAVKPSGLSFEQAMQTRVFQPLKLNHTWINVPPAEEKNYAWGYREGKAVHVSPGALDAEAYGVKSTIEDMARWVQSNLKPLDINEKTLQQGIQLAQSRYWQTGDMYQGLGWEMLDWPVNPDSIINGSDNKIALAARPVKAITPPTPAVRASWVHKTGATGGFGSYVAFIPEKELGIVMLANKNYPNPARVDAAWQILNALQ
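20 mM phosphate pH 7.0 + 0.01% (detergent screen) or 0.0001% Triton X-100; 5.3 nM AmpC reagent; cpd preinc 15 min RT; nitrocefin (800 uM stock) to start; A480 q20 s × 4 min; Activity was normalised to no-enzyme and no-compound control wells.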
Cycloheximide cs = counter-screen hit for Shiga toxin inhibitors, cycloheximide | max response, % | cell reporter, cycloheximide protein synthesis inhibition counterscreen | 12% of 300,000 active; in the data active = max response mostly above about 13%, no sharp cut-off; inactive = mostly below about 14%; also: read at 38.3 µM for the half of the compounds with a filed dose; 0% is about no effect
AmpC no deterg = blocks E. coli AmpC beta-lactamase in detergent-free assay; P00811; AmpC nitrocefin hydrolysis, absorbance 480 nm, 0.0001% Triton; Potency, µM (series often up to 57.1 µM), for the others: at the highest dose activity change, negative = inhibition, most hits filed as inhibitors; 0.52% of 330,000 active; AID 485341; active = well fitted curve in the direction sought with a large enough effect; inconclusive = small, poorly fitted or top-dose-only effect, or another doubt; inactive = no such curve, though single readings can be large; an effect the other way counts as inactive or inconclusive;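 also: potency is read from the fitted curve at half-maximal effect; plate controls were no compound for no effect and no enzyme for full effect; nearly all actives have a fitted effect of over 20% in size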
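AmpC (5.3 nM in the dispensed reagent) in 20 mM phosphate pH 7.0 with 0.01% (detergent screen) or 0.0001% Triton X-100 was preincubated with compounds for 15 min at room temperature. Nitrocefin was then added from an 800 uM solution, and hydrolysis was followed at 480 nm.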
Shiga toxin inh = blocks Shiga toxin action in Vero cells; Vero cells, Shiga toxin protein synthesis inhibition reporter; inhibition, % at 38.7 µM; 9.2% of 290,000 active; AID 2315; in the data active = inhibition mostly above about 28%, no sharp cut-off; inactive = mostly below about 43%; also: 0% is about no effect
NS1 function inh = inhibitors of influenza NS1 protein function. 0.4% of 270,000 active. Potency, µM (highest dose often 46.1 µM), without a hit: at the top dose activity, positive = more growth; also: potency is read from the fitted curve at half-maximal effect; actives are rising curves; nearly all actives have a fitted effect of over 50% in size
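Growth recovery, yeast-based: influenza A NS1 expressed in S. cerevisiae causes slow growth, and suppressors are detected by OD600. The parent strain without NS1 is used as positive control.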
NS1 inh valid = influenza NS1 function inhibition validation; 1,400 tested, under 10 active; AID 492980; influenza NS1 function cell assay, 15-point titration; activity change, negative = inhibition, % at 32.9 µM; shares compounds with NS1 function inh; also: 0% is about no effect
Flu PR8 replic = influenza NS1 inhibitors: inhibition of influenza A/PR/8/34 replication. shares compounds with NS1 function inh. virus titer (log TCID50), log10 TCID50 at 5 µM. MDCK infected influenza A/PR/8/34, virus titer TCID50; stronger effect = lower value. 30% of 95 active. AID 504647; call rule not given here
An asterisk follows results filed as active; ? = inconclusive; nt = no result given; [ ] = remark or other dose. Unless noted, calls follow the shape of the full dose curve.

SMILES	AmpC inh detg	Cycloheximide cs	AmpC no deterg	Shiga toxin inh	NS1 function inh	NS1 inh valid	others
CCOCCc1nnc(NC(=O)C(=O)c2cc(C)n(-c3ccc(C)c(C)c3)c2C)s1	25%	nt	nt	nt	nt	nt
COc1ccccc1-n1cc(-c2ccccc2)c2c(=S)nc[nH]c21	-2%	11	13%	-5	14µM*	-21
CC1(c2ccc3ccccc3c2)NC(=O)N(CC(=O)Nc2cccc(S(=O)(=O)N3CCOCC3)c2)C1=O (stereo unspecified)	-10%	-3	4%	18	10µM*	17	Flu PR8 replic=8.3
CCOC(=O)c1c(C)[nH]c(C(=O)C(C)Cl)c1C (stereo unspecified)	-3%	10	-24%	46	2%	nt
Cc1ccc(-c2cc(C(F)(F)F)n3ncc(-c4ccccc4)c3n2)cc1	7%	nt	nt	nt	nt	nt
N#C/C(=C\c1ccncc1)c1ccccn1	-4%	2	-11%	6	0%	nt
COc1cccc(OCc2cc(C(=O)N3CCN(C4CCCCC4)C(=O)C3)no2)c1	-4%	9	135%	15	-2%	nt
CCOc1cc(/C=C2\C(=O)N(Cc3ccc(C)cc3)C(C)=C2C(=O)OC)ccc1O	?	-3	-30%	-13	14µM*	-2
COc1cc(NC(=O)COC(=O)c2cc(S(=O)(=O)N3CCCCC3)ccc2Cl)c(C)cc1[N+](=O)[O-]	-4%	-6	-20%	3	14µM*	10	Flu PR8 replic=8.3
O=C(N/N=C/c1ccc(N2CCOCC2)s1)c1ccc(NS(=O)(=O)c2cccs2)cc1	1%	10	-23%	41	10µM*	36
O=C(CSc1nnc(-c2ccccc2)n1C1CCCCC1)Nc1ccc(S(=O)(=O)Nc2ccccn2)cc1	0%	2	33%	-7	?	-9
Cc1ccc(NC(=O)CCS(=O)(=O)c2cccc3nsnc23)c(C)c1	-6%	nt	nt	nt	nt	nt
NS(=O)(=O)c1ccc(-c2cccc(/C=C3\SC(=O)NC3=O)c2)cc1	-8%	-2	-34%	-3	6%	nt
COc1ccc2oc(/C=C/N(C)C)c(C(=O)c3ccc(Cl)cc3)c2c1	-3%	3	-56%	-1	13µM*	-28
CCOC(=O)c1c(N)sc(C(=O)N2CCCC2)c1C	-5%	-3	-9%	-6	-3%	nt
O=S(=O)(Nc1ncnc2c1oc1ccccc12)c1ccc(Cl)s1	?	16*	-18%	-6	1.1µM*	-1
O=C(CN1C(=O)C2(SCC(=O)N2c2ccccc2)c2ccccc21)Nc1ccccc1C(F)(F)F (stereo unspecified)	1%	nt	nt	nt	nt	nt
Clc1ccc2[nH]c3c(NCCCN4CCOCC4)ncnc3c2c1	-11%	23	18%	21	-7%	nt
CCc1ccc(/C=C2\CN(CC)Cc3c2nc2ccccc2c3C(=O)O)cc1	-8%	1	54%	21	3.5µM*	-15
O=C(Cc1ccccc1)NCCc1c[nH]c2ccccc12	-2%	-2	-11%	7	12%	nt
N#Cc1c(NC(=O)CSc2nnc(-c3ccco3)n2-c2ccccc2)sc2c1CCC2	-7%	-4	-45%	-2	5%	nt
CCOC(=O)c1cn2nc(Oc3ccc(C#N)cc3)ccc2n1	-8%	-2	-5%	16	-2%	nt
NNC(=O)CN1C(c2cccc(Cl)c2)=Nc2ccc(Br)cc2C1c1ccccc1 (stereo unspecified)	-7%	-6	-21%	-14	25%	nt
O=C1NN(c2ccc(Br)cc2)C(=O)/C1=C\c1ccc(O)cc1O	-12%	14	?	nt	4µM*	-14

Source: PubChem BioAssay
